15 molecules from the supplement of paper PMC9897528 can be followed below.
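Also: conidia screened in RPMI 1640 medium under 5% CO2, growth read by spectrophotometer, medium with 0.5% DMSO serving as the untreated reference.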

In the experiment the test system is Scedosporium aurantiacum CBS 136046. Briefly: growth inhibition relative to DMSO control (OD600); higher = more antifungal activity, active = 80 or more; extreme values may be limits of the assay. The conditions noted are these: 5 µM; 72 h; 37 °C.
With `Cc1cc(Nc2ccc(F)cc2)nc(SCc2nc3ccccc3[nH]2)n1`, the growth inhibition is 0% (inactive). The value for `COc1ccc(C2CNC(=O)C2)cc1OC1CCCC1` (stereo not given) was 16.6% (inactive); that for `O=C(CP(=O)(O)O)NCCc1cccc(Oc2ccccc2)c1` was 31.5% (inactive). Turning to `O=C(Nc1nnc(-c2ccc(Cl)cc2)o1)c1ccc(F)cc1`, the growth inhibition was 48.5% (inactive). Regarding `O=C(NN1C(=O)[C@@H]2[C@@H]3C=C[C@@H]([C@H]4C[C@@H]34)[C@@H]2C1=O)c1ccc(C(F)(F)F)cc1`, the growth inhibition is 6.47% (inactive). The value for `N[C@H](CCC(=O)N[C@@H](Cc1c[nH]c2ccccc12)C(=O)O)C(=O)O` was 1.28% (inactive). Turning to `CC(C)/N=c1\cc2n(-c3ccc(Cl)cc3)c3ccccc3nc-2cc1Nc1ccc(Cl)cc1`, the growth inhibition was 24.6% (inactive). The value for `CCn1cc(C(=O)O)c(=O)c2cc(F)c(N3CCNC(C)C3)c(F)c21` (stereo not given) was 4.34% (inactive). `CCCCCc1ccc(C(=O)NCCn2cc(CCCCCc3c[nH]c(N)n3)nn2)cc1`: the growth inhibition is 46% (inactive). The value for `O=C(N[C@H](CCS)C(=O)N[C@H](Cc1ccccc1)C(=O)O)c1cc2ccccc2[nH]1` was 23.5% (inactive); that for `CC(=O)NC[C@H]1CN(c2ccc(N3CCSCC3)c(F)c2)C(=O)O1` was 29.2% (inactive); that for `O=C(NCc1ccc(F)cc1)c1c(O)c2ncccc2[nH]c1=O` was 2.42% (inactive). Consider `CC[C@H](CO)Nc1nc(NCc2ccccc2)c2ncn(C(C)C)c2n1`, for which the growth inhibition is 10% (inactive). As for `CCc1cc(O)c(Oc2ccc(C(N)=O)cc2F)cc1F`, the figure is 29.4% (inactive); as for `C=C(C)[C@@H]1CC[C@]2(C(=O)O)CC[C@]3(C)[C@H](CC[C@@H]4[C@@]5(C)CC[C@H](O)C(C)(C)[C@@H]5CC[C@]43C)[C@@H]12`, 1.06% (inactive).
